ANO1 block = TMEM16A chloride channel inhibitors, primary screen, cell-based, HTS; normalized B-score (activity score, 25-100; higher = stronger inhibition) at 10 µM; 310,000 tested, 1.2% active; HEK293 TMEM16A/YFP iodide influx fluorescence, ionomycin; Anoctamin-1 (Mus musculus), Q8BHY3;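 active = ratio plate-corrected score three or more library SD toward inhibition, starting fluorescence score within five deviations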;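 also: score derived from kinetic fluorescence span divided by baseline fluorescence per well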
Target sequence (Q8BHY3 whole entry, looked up): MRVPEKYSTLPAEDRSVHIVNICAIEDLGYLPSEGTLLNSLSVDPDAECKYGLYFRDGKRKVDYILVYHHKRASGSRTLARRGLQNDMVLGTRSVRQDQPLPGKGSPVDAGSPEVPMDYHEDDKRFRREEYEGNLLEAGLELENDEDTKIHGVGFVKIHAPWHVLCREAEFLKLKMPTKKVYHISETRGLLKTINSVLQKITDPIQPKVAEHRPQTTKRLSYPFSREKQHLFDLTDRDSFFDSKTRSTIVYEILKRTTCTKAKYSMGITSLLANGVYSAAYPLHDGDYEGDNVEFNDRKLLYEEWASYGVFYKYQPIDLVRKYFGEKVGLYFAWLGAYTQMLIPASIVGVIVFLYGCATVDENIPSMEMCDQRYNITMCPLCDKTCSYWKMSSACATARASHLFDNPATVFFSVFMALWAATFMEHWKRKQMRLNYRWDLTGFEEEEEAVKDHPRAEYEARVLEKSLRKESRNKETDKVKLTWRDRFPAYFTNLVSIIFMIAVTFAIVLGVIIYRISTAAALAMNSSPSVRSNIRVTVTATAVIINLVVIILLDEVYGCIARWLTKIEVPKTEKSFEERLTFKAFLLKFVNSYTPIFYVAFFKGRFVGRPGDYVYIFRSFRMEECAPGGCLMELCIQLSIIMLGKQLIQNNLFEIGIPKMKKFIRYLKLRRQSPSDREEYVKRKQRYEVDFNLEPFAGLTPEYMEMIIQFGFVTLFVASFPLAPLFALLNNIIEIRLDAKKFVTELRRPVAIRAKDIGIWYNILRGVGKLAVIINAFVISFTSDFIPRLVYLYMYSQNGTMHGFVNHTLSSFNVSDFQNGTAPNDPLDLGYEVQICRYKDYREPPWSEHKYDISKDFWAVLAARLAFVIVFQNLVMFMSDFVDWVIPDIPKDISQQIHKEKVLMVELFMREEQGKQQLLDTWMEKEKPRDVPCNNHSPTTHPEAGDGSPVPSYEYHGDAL
TMEM16A act = TMEM16A chloride channel activators or potentiators, primary screen, cell-based, HTS; B-score at 10 µM; Anoctamin-1 (Mus musculus), Q8BHY3; 340,000 tested, 0.3% active; HEK293 TMEM16A/YFP-H148Q/I152L, iodide quench fluorescence; hits give low values; AID 623877, 2012;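 active = fluorescence-ratio B-score plate-corrected deviation score at least 3 library SD below zero, with starting fluorescence score within 5 deviations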;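 also: channel opened by trigger with iodide after compound preincubation; score built on the fluorescence ratio of max minus min over baseline; more negative score means more quench and so TMEM16A activation or potentiation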
HDAC3 inh = HDAC3 deacetylase inhibitors, primary screen, biochemical, fluorescence, cell-free homogeneous | 320,000 tested, 0.15% active | Histone deacetylase 3 (Homo sapiens), O15379 | inhibition, % at 8.3 µM | recombinant HDAC3, fluorogenic peptide/trypsin coupled; in the data active = inhibition above about 26%, passing the limit was not always enough; inconclusive = no clear call, values can overlap the other calls
CHT block = inhibitors of human choline transporter CHT. B-score at 10 µM. CHT-expressing cells, membrane potential dye, choline response; hits give low values. 310,000 tested, 0.86% active. AID 488975, 2010. High affinity choline transporter 1 (Homo sapiens), Q9GZV3;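 active = B-score over 3 SD under the library average, and starting fluorescence ratio not unusually high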;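 also: choline stimulus applied at its EC90 after an EC20 pre-addition; B-score computed on integrated fluorescence ratio after choline addition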
PHOSPHO1 inh = PubChem AID 1565; Phosphoethanolamine/phosphocholine phosphatase (Homo sapiens), Q8TCT1; recombinant PHOSPHO1, absorbance phosphatase assay; inhibition, % at 13.3 µM; 290,000 tested, 1.1% active; in the data active = inhibition above about 60%
CHT allo act = CHT positive allosteric modulators, primary screen, cell-based, membrane potential dye, choline EC20; High affinity choline transporter 1 (Homo sapiens), Q9GZV3; CHT-expressing cells; hits give high values; LV-AA mutant CHT in HEK293 cells; B-score at 10 µM; 310,000 tested, 0.49% active;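 active = initial fluorescence not abnormally high and integrated response B-score, plate-corrected, over 3 SD above library mean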
TMEM16A reconf = TMEM16A chloride channel inhibitors, confirmation, cell-based, re-confirmation; 2,300 tested, 39% active; shares compounds with ANO1 block; HEK293 TMEM16A/YFP-H148Q, iodide quench fluorescence; ionomycin added to raise cell calcium; inhibition, % at 10 µM; AID 652189, 2013;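 active = mean duplicate percent inhibition, scaled so buffer wells are 0 and the reference blocker 100, over three buffer SD above buffer mean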
TMEM16A Ca cntr = calcium mobilization in TMEM16A/YFP HEK293 cells, confirmation, counter-screen for TMEM16A inhibitor project. Fluo4 calcium mobilization. shares compounds with ANO1 block. calcium response (% of ionomycin), % at 10 µM. 2,300 tested, 2% active;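 active = duplicate-averaged calcium signal over 20% of the ionomycin maximum, relative to buffer baseline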;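 also: each well's signal is peak minus trough fluorescence divided by its pre-addition baseline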
Parental YFP cnt = iodide YFP quench changes in parental YFP-HEK293, counter-screen for TMEM16A inhibitor project, cell-based. shares compounds with ANO1 block. ionomycin. YFP ratio F(max-min)/F0 at 10 µM. 2,300 tested, under 10 active;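 active = yellow fluorescent protein signal ratio exceeding the buffer control mean by over 5 SD of those controls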;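 also: ratio is mean of duplicate wells from kinetic YFP trace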
ClC-1 inh = ClC-1 chloride channel inhibition, selectivity assay for TMEM16A inhibitor project, cell-based, voltage-dependent ClC-1. ratio percent, % at 10 µM. CHO ClC-1-YFP, iodide influx fluorescence quench; iodide control reads 0, buffer control 100. shares compounds with ANO1 block. 2,300 tested, under 10 active;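 active = duplicate-mean ratio percent above the mean of iodide-only control wells, which defines zero, plus 5 of their SD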;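 also: higher percent means stronger block of ClC-1 iodide influx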
Large screens that a line does not name were inactive (follow-up assays come after a bar, where shown). Rows were chosen to be rich in hits. Some 3.2% of all compounds tested hit in one or more screens of this group.

C[n+]1ccn(CC(=O)c2ccc(Br)cc2)c1	none
Cc1ccc2c(c1)C1(C(=O)N2C)N2CC3(C)CN1CC(C)(C2)C3=O (centres undefined)	none
NNC(=O)c1sc(-c2ccc(Cl)cc2)cc1N	none
Cc1ccc(S(=O)(=O)NCCC(c2ccccc2)c2ccco2)cc1 (centres undefined)	none
c1ccc2sc(SCSc3nc4ccccc4s3)nc2c1	none
O=C1CC(c2ccccc2)c2ccc(O)cc2O1 (centres undefined)	ANO1 block 25 | TMEM16A reconf inactive | TMEM16A Ca cntr inactive | Parental YFP cnt inactive | ClC-1 inh inactive
O=C(CC(=O)c1ccccc1O)c1cccc(F)c1	none
Cc1ccc(OCCn2nnc3ccccc32)cc1C	none
Cc1ccc(S(=O)(=O)Cc2ccc(C(=O)OCc3ccccc3)cc2)cc1	ANO1 block 25 | TMEM16A reconf 44% | TMEM16A Ca cntr inactive | Parental YFP cnt inactive | ClC-1 inh inactive
CN(c1ccccc1)S(=O)(=O)c1cccc(NC(=O)CSc2nnc(N)s2)c1	ANO1 block 100 | TMEM16A reconf 35% | TMEM16A Ca cntr inactive | Parental YFP cnt inactive | ClC-1 inh inactive
CCOC(=O)c1ccc(NC(=O)C2CCCN(S(=O)(=O)c3ccc(F)cc3)C2)cc1 (centres undefined)	ANO1 block 25 (no result: HDAC3 inh) | TMEM16A reconf 18% | TMEM16A Ca cntr inactive | Parental YFP cnt inactive | ClC-1 inh inactive
COc1ccccc1NC(=O)CSc1nnc(C2CCCCC2)o1	none
CCOc1cc(C(=O)N(CC)CC(=O)Nc2c(F)cccc2F)ccc1OCC(=O)N1CCOCC1	none (no result: ANO1 block, HDAC3 inh, CHT block, PHOSPHO1 inh, CHT allo act)
O=C(CCc1ccccn1)N1CCCC(N2CCN(c3ccc(F)cc3)CC2)C1 (centres undefined)	none (no result: ANO1 block, HDAC3 inh, CHT block, PHOSPHO1 inh, CHT allo act)
COc1ccccc1CN1C[C@@H]2C[C@@H](c3ccccc3OC)N3CCC[C@@]23C1=O	none
CC(C)(C)C(=O)Oc1cc(N)n(S(=O)(=O)c2ccc(F)cc2)n1	HDAC3 inh inconclusive
COc1cccc(NC(=S)N2CCc3cc(OC)c(OC)cc3C2COc2ccc3c(C)cc(=O)oc3c2)c1 (centres undefined)	none
CCN(CC(=O)Nc1ccc(S(N)(=O)=O)cc1)S(=O)(=O)c1cc(C)ccc1OC	none
CC(C)c1ccc(NC2CCCN(C(=O)c3cc(C(C)C)nc(N)n3)C2)cc1 (centres undefined)	none
O=C(CSc1nc2ccccc2c(=O)n1CC1CCCO1)NCC1CCCO1 (centres undefined)	ANO1 block 100 | TMEM16A reconf inactive | TMEM16A Ca cntr inactive | Parental YFP cnt inactive | ClC-1 inh inactive
Cc1ccc(S(=O)(=O)N2[C@@H](c3ccc(F)cc3)C(C(=O)O)=CC[C@H]2c2ccc(Cl)cc2)cc1	ANO1 block 25 (no result: PHOSPHO1 inh) | TMEM16A reconf inactive | TMEM16A Ca cntr inactive | Parental YFP cnt inactive | ClC-1 inh inactive
COc1ccc(C(=O)Nc2ccc(C(=O)N3CCCCC3)cc2)cc1OC	none
Cn1c(CCN2CCCCC2)nc2cc(NC(=O)COc3ccc(Cl)cc3)ccc21	none
CCNC(=O)CC1C(=O)N(c2ccc(F)cc2)C(=O)N1Cc1ccccn1 (centres undefined)	ANO1 block 100 | TMEM16A reconf inactive | TMEM16A Ca cntr inactive | Parental YFP cnt inactive | ClC-1 inh inactive
CC(C)(C)C(=O)NC(NC(=S)Nc1sc2c(c1C#N)CCCC2)C(Cl)(Cl)Cl (centres undefined)	ANO1 block 100 | TMEM16A reconf 34.0% | TMEM16A Ca cntr inactive | Parental YFP cnt inactive | ClC-1 inh inactive
CC1(C)Cc2c(sc3ncn(N)c(=N)c23)CO1	none
Cc1[nH]c2ccc(F)cc2c1CCN(Cc1ccncc1)C(=S)Nc1ccc(F)cc1	none
Cc1ccc(NS(=O)(=O)c2ccc(OCC(=O)Nc3cccc([N+](=O)[O-])c3)c(C)c2)cc1	ANO1 block 25 | TMEM16A reconf inactive | TMEM16A Ca cntr inactive | Parental YFP cnt inactive | ClC-1 inh inactive
O=c1[nH]cc(NCCNc2ncc(C(F)(F)F)cc2Cl)c(=O)[nH]1	none
Cc1ccc(C(=O)O/N=C2\CC3CCC2(C)C3(C)C)cc1 (centres undefined)	ANO1 block 25 | TMEM16A reconf inactive | TMEM16A Ca cntr inactive | Parental YFP cnt inactive | ClC-1 inh inactive
CN1CCN(C(=O)CCc2nnc3ccc(N4CCC5(CC4)OCCO5)nn23)CC1	HDAC3 inh inconclusive
CS(=O)(=O)N1CCc2cc(-c3csc(NC(=O)Cc4cccs4)n3)ccc21	ANO1 block 25 | TMEM16A reconf 31% | TMEM16A Ca cntr inactive | Parental YFP cnt inactive | ClC-1 inh inactive
Clc1ccccc1OCc1nnc(-c2ccccc2Br)o1	none
Cc1nc2cc(-c3ccccc3)ccc2o1	none
COc1ccc2[nH]c(C)c(C(=O)CN(C)CC3OCCO3)c2c1	none (no result: TMEM16A act)
Cc1ccc(S(=O)(=O)NC(N)=NCCc2ccc(Cl)cc2)cc1	none
COc1c(C(=O)Nc2ccc(Cc3ccncc3)cc2)ccc2ccccc12	ANO1 block 100 | TMEM16A reconf inactive | TMEM16A Ca cntr inactive | Parental YFP cnt inactive | ClC-1 inh inactive
CCCSc1oc(-c2ccco2)nc1S(=O)(=O)c1ccc(C)cc1	ANO1 block 25 | TMEM16A reconf inactive | TMEM16A Ca cntr inactive | Parental YFP cnt inactive | ClC-1 inh inactive
CCCCOc1ccc(C(=O)NCCC(=O)NCCCC(=O)OCC)cc1	none
CN(CCOc1cccc2ccccc12)Cc1ccccc1	none
CCn1cnc2scc(-c3ccccc3)c2c1=O	ANO1 block 100 (no result: HDAC3 inh) | TMEM16A reconf inactive | TMEM16A Ca cntr inactive | Parental YFP cnt inactive | ClC-1 inh inactive
Cc1cc(Cl)cc2c1NC(=O)[C@]21[C@@H]2C(=O)N(Cc3ccccc3)C(=O)[C@@H]2[C@@H]2CCCN21	ANO1 block 25 | TMEM16A reconf inactive | TMEM16A Ca cntr inactive | Parental YFP cnt inactive | ClC-1 inh inactive

Assay outcomes: PubChem BioAssay, several laboratories
